# Compound activity from PubChem.
# In the library only some 2.2% were active in any assay of this set; here they are far more common.
# HIF-2a inh – HIF-2a inhibition; 786-0 RCC cells HIF-2a reporter, luciferase luminescence, overnight; inhibition, % at 18.8 µM; hit rate 0.72% among 360,000;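 active = inhibition of the luminescence signal of 40% or more relative to plate controls, in a single-dose primary screen at 18.75 µM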
# PPC-1+TRAIL kill – compounds killing PPC-1 cancer cells with TRAIL present (potentiator screen, no TRAIL-free arm); hit rate 0.41% among 220,000; PPC-1 cells + TRAIL, ATPLite viability luminescence; AID 1443; cell killing (% activity), % at 4 µM or 5 µM;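 active = cell killing above 50% in the first pass at 4 µM, then a duplicate retest at 5 µM averaging 50% or more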;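 note: plate controls were cells with TRAIL plus DMSO for no effect and medium-only wells lacking cells for full effect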
# CF NFkB block – blocks PAF-induced NF-kB reporter in cystic fibrosis cells; hit rate 0.86% among 360,000; KKLEB NF-kB-GFP reporter, GFP fluorescence overnight; inhibition, % at 5 µM; AID 588850;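 active = at least 50% inhibition at 5 µM, scaled per plate between neutral and stimulator controls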;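 note: PAF is a Pseudomonas aeruginosa culture filtrate used as stimulus; plate controls were PAF-stimulated DMSO wells for no effect and unstimulated DMSO wells for full effect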
# TRAIL sens C8 – sensitizes caspase-8 expressing cells to TRAIL; NB7+C8 cells + TRAIL, ATPlite viability luminescence; inhibition (viability loss, TRAIL sensitization), % at 10 µM; hit rate 1% among 360,000; AID 624354;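 active = compounds causing at least 50% loss of cell viability in the single-dose screen, relative to plate controls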
# iPSC survival up – hiPSC single-cell survival enhancement; ATPlite luminescence; 100% = ROCK inhibitor wells, 0% = DMSO; survival enhancement, % at 20 µM; hit rate 0.044% among 360,000; in the data active = survival enhancement above about 18%;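 note: cells exposed to compounds for 16 hours before the ATP read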
# KKLEB cytotox – CF airway cell cytotoxicity counter-screen | KKLEB CF airway cells viability, ATPlite luminescence, overnight; active compounds read low; cells stimulated with P. aeruginosa culture filtrate | activity change (cytotoxicity), % at 5 µM | hit rate 0.36% among 360,000 | AID 602141;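 active = corrected activity change at or below -50% at 5 µM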
# * hit, by the source's call; nt = no result given.
SMILES,HIF-2a inh,PPC-1+TRAIL kill,CF NFkB block,TRAIL sens C8,iPSC survival up,KKLEB cytotox
CCC(CC)C(C(=O)NCc1ccccc1)N(C)Cc1ccc(Cl)c(Cl)c1 (centres undefined),5,nt,nt,-22,nt,nt
CC(=O)c1cccc(N/C=C\C(=O)c2ccc(C)cc2)c1,-133,62*,-11,52*,-3,-27
c1ccc(-c2sc3ccccc3c2-c2ccc(OCCN3CCCCC3)cc2)cc1,12,nt,-8,6,0,-11
O=C(C(Cc1ccccc1)n1cccc1)N1CCN(c2cccc(Cl)c2)CC1 (centres undefined),13,8,-2,-1,-1,1
CCN(CC)c1ccc(-c2nn3c(-c4ccccc4OC)nnc3s2)cc1,27,8,53*,-2,-1,-48
COC(=O)C(C(=O)OC)C1C=CCN(C(C)=O)C1 (centres undefined),11,nt,-6,-5,2,5
O=c1oc2ccccc2cc1-c1csc(Nc2nc3c(F)cccc3s2)n1,-46,-1,-28,53*,-1,-2
COc1ccc(N2C(N)=NC(N)=NC23CCCC3)cc1,14,-11,5,14,-2,1
Cc1cc(C)c(NC(=O)CSc2nc3ccc(NC(=O)CSc4nnnn4-c4ccccc4)cc3s2)c(C)c1,10,10,71*,17,-1,-67*
COc1ccc(C(=O)NN(C)c2nc(-c3ccccc3)nnc2C(F)(F)F)cc1,15,9,1,20,-1,-4
NC1=C(Cl)C(=O)c2ccccc2C1=O,-14,nt,60*,27,-1,7
COc1ccc2cc(-c3ccccc3)ncc2c1,-187,nt,-42,62*,-3,-23
CN(C)c1ccc(/C=N/NC(=O)c2ccccn2)cc1,-47,28,6,66*,-1,-11
COc1cccc(CN(C)C(=O)CCNC(=O)c2ccc(Br)cc2)c1,4,nt,-18,-1,1,7
Clc1ccc(-c2nc(-c3cnccn3)no2)cc1,-131,25,-41,53*,-1,9
CCOC(=O)Cc1csc(NC(=O)c2cc(C)c(C)s2)n1,-48,nt,-12,5,1,0
O=C(/C(=C/c1cccnc1)n1ccnc1)c1ccc(Cl)cc1Cl,28,12,-3,1,2,11
COc1ccc(C(=O)N2CCCCC2c2cc(C(=O)NCc3cccnc3)no2)cc1 (centres undefined),18,nt,-49,-13,-2,16
COC(=O)C1=C(C)N(Cc2ccccc2)C(=NCC(C)C)N[C@H]1c1cccc(F)c1,2,nt,30,15,-6,-19
C=C(C)[C@@H]1CC[C@]2(C(=O)O)CC[C@]3(C)C(CCC4[C@@]5(C)CC[C@H](O)C(C)(C)C5CC[C@]43C)C12 (some centres undefined),2,nt,79*,11,0,-76*
CCN(CC)CCSc1nnc2c3cc(C)ccc3n(Cc3ccccc3)c2n1,14,16,-31,24,0,-6
Cc1c(C(=O)NCCS(=O)(=O)N2CCN(c3ccccc3F)CC2)cccc1[N+](=O)[O-],8,nt,10,10,0,0
Cn1c(Cc2ccccc2)nnc1SCC(=O)NC1CCCC1,6,nt,12,5,0,6
CCOc1ccc(-c2c(C#N)c(N)nc3c2c(=O)n(C)c(=O)n3C)cc1OC,17,28,-2,86*,5,0
COc1ccc2nc3cc(Cl)ccc3c(Nc3ccc(O)c(CN4CCN(C)CC4)c3)c2c1,-49,nt,-60,74*,-2,-5
SMILES,HIF-2a inh,PPC-1+TRAIL kill,CF NFkB block,TRAIL sens C8,iPSC survival up,KKLEB cytotox
O=C(CN(Cc1ccco1)C(=O)c1ccc(N2CCCC2=O)cc1)Nc1ccccc1C(F)(F)F,3,nt,19,11,0,-16
O=C(CC(=O)Nc1cc(Cl)ccc1Cl)Nc1cc(Cl)ccc1Cl,-21,nt,-5,-2,-1,-2
O=C(NCC1CCCN1S(=O)(=O)c1cccs1)C(=O)Nc1ccccc1F (centres undefined),-104,nt,-18,-3,0,0
CC1CCCN(C(=S)Nc2ccc(F)cc2)C1 (centres undefined),-21,28,7,-4,0,-6
Clc1ccc(N=NN2CCOCC2)cc1,-42,19,-4,-12,0,-6
COc1ccc(NC(=O)N2CCc3ccccc32)cc1,-83,14,-1,56*,-5,-6
Nc1ccc2nc(SCC(=O)c3ccccc3)sc2c1,-92,nt,-4,-16,-1,6
COc1ccc2nc(NC(=S)NC(=O)c3ccco3)sc2c1,-221,8,-7,72*,-6,-23
C#CCOCCOCCOCCNc1nc(N2CCN(C(=O)CCCCCCCCCCNC(=O)[C@H]([C@@H](C)CC)n3cc(CCCCCN)nn3)CC2)nc(N2CCN(C(=O)CCCCCCCCCCNC(=O)[C@H]([C@@H](C)CC)n3cc(CCCCN=C(N)N)nn3)CC2)n1,-4,nt,-46,51*,2,13
Cc1[nH]nc(C(F)(F)F)c1N=NN1CCOCC1,18,nt,-24,78*,-4,2
CCOC(=O)C1(C)CCCN(C(=O)c2ccc(C#N)cc2)C1 (centres undefined),9,nt,7,-3,2,-11
O=C(NNC(=O)c1cc(OCC(F)(F)F)ccc1OCC(F)(F)F)c1cccc(C(F)(F)F)c1,0,-14,6,52*,3,-21
Cc1cccc(C)c1OCc1cc(C(=O)N(C)Cc2nc3ccccc3[nH]2)no1,-11,nt,10,18,0,5
O=C(O)c1ccc2noc(-c3ccccc3)c2c1,-172,-28,4,-5,-1,14
Cc1ccc2nc(NC(=S)NC(=O)c3cccs3)sc2c1,-181,27,-16,79*,-6,-9
CN=c1scc(C)n1/N=C/c1ccc2c(c1)OCO2,-74,34,0,61*,-6,-24
Nc1cc2nc3ccccc3oc-2cc1=O,-20,15,53*,-4,-1,0
C=CCOc1ccccc1CNc1ccc2c(c1)OCCO2,13,39,11,59*,-1,-15
CCc1c(C)sc(NC(=O)c2cc(-c3ccc(OC)c(OC)c3)on2)c1C#N,11,15,0,-14,-2,4
Cc1ccc(OCC(=O)c2cc(C)n(-c3ccccc3)c2C)c([N+](=O)[O-])n1,84*,-2,22,28,2,3
